LmPK inh: blocks Leishmania mexicana pyruvate kinase activity. purified LmPK, Kinase-Glo ATP luminescence, 1 h. Potency, µM (series often up to 57.5 µM), without a hit: at the highest dose activity change, negative = inhibition, actives largely listed as inhibitors. 290,000 compounds, 0.37% hits; also: potency is read from the fitted curve at half-maximal effect; % is scaled to controls: 0 for no effect and ±100 for the full control effect
Target sequence (Q27686 whole entry, looked up): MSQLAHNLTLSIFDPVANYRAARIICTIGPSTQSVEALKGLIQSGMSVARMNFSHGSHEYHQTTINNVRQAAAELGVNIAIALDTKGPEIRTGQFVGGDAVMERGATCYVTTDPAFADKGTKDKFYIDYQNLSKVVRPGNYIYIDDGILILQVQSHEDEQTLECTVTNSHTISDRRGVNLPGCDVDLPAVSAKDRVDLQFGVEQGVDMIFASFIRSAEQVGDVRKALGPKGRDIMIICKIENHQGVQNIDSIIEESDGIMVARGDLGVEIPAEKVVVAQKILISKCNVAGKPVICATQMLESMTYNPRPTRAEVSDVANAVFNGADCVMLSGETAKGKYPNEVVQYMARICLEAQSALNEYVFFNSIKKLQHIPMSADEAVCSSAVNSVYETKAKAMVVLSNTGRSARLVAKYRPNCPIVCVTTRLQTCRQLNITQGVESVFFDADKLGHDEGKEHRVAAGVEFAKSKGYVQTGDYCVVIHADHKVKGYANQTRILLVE
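Kinase-Glo luminescence read after 1 h RT reaction of 0.1 nM LmPK with 0.5 mM PEP and 0.1 mM ADP. Activity scaled between uninhibited and enzyme-free controls.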
Cycloheximide cs: affects cycloheximide protein synthesis inhibition readout, counter-screen | cell reporter, cycloheximide protein synthesis inhibition counterscreen | max response, % | 300,000 compounds, 12% hits | AID 2314; in the data active = max response mostly above about 13%, no sharp cut-off; inactive = mostly below about 14%; also: read at 38.3 µM for the half of the compounds with a filed dose; 0% is about no effect
Pf growth 48h: P. falciparum growth inhibition at 48 hours (one generation). P. falciparum luciferase growth in erythrocytes, 48 h. Potency, µM (highest dose often 28.7 µM), for the others: at the top dose activity change, negative = inhibition, most hits filed as inhibitors. 310,000 compounds, 5.9% hits. AID 504832; also: potency is read from the fitted curve at half-maximal effect; % is scaled to controls: 0 for no effect and ±100 for the full control effect
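Firefly luciferase activity from engineered P. falciparum reports growth; inhibitors lower the luminescent signal. Cultures contained 2% hematocrit erythrocytes at 0.1% final parasitemia.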
Shiga toxin inh: Shiga toxin inhibition; Vero cells, Shiga toxin protein synthesis inhibition reporter; inhibition, % at 38.7 µM; 290,000 compounds, 9.2% hits; AID 2315; in the data active = inhibition mostly above about 28%, no sharp cut-off; inactive = mostly below about 43%; also: 0% is about no effect
Pf growth 96h: P. falciparum growth inhibition at 96 hour, primary screen for plastid delayed-death inhibitors. P. falciparum luciferase reporter growth, 96 h. Potency, µM (titrated, usually from 28.7 µM), inactives show at the highest dose activity change, negative = inhibition, most hits filed as inhibitors. 320,000 compounds, 6.9% hits. AID 504834; also: potency is read from the fitted curve at half-maximal effect; % is scaled to controls: 0 for no effect and ±100 for the full control effect
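Parasite growth measured via integrated firefly luciferase reporter in P. falciparum. Infected erythrocytes at 2% hematocrit, 0.05% parasitemia final were treated 96 hours at 37 C under 5% CO2, and luminescence was read.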
* marks the source's active call; other numbers are inactive results; i = inactive; u = inconclusive; x = no result given; [ ] = remark or other dose. Rows were chosen to be rich in hits. Some 22% of all compounds tested hit in one or more screens of this group. Unless noted, calls follow the shape of the dose curve; as a rule, active = well fitted inhibition curve with a large enough effect; inconclusive = small, poorly fitted or top-dose-only effect, or another doubt; inactive = no such curve, though single readings can be large or run the other way.

SMILES	LmPK inh	Cycloheximide cs	Pf growth 48h	Shiga toxin inh	Pf growth 96h
CCc1ccc2nc3sc(C(=O)N4CCc5ccccc54)c(N)c3cc2c1	5.0%	6.4	6.5%	38.2	47.7%
CCCCN(C(=O)CSc1nnc(-c2ccco2)o1)c1c(N)n(Cc2ccccc2)c(=O)[nH]c1=O	2.1%	-3.4	u	-10.3	u
COC(=O)c1scc(C)c1N/N=C(\C)c1cc(F)c(Cl)cc1F	1.9%	1.0	x	-2.5	23.2%
Nc1ccccc1SCc1cn2ccccc2n1	-24.4%	67.8*	228.2%	55.0*	179.1%
Cc1noc(C)c1CSCC(=O)Nc1cc(S(=O)(=O)N2CCCCC2)ccc1OC(C)C	x	x	13.1µM*	x	u
O=C(Nc1ccccc1)Nc1ccccn1	-9.5%	32.6*	147.0%	59.8*	76.9%
CCc1cc(=O)oc2c(C)c(O)c(CN3CCCCC3)cc12	3.5%	-5.8	u	-10.1	x
CCN(CC)c1ccc(/C=N/n2nnnc2N)c(O)c1	-0.9%	13.8*	70.0%	33.0	-9.9%
Cc1ccc(C)c2c1cc(C)c1nnc(SCC(=O)Nc3nc4c(s3)CCCC4)n12	-0.1%	-1.2	-0.8%	-6.9	11.0%
COc1ccc(C(=O)N/N=C/c2ccc3cccc(OCc4ccccc4)c3n2)cc1	-3.1%	21.5*	u	60.6*	0.0%
COc1cccc(C(=O)C2CN(c3ccccc3)CC2c2ccc(Cl)cc2)c1 (stereo not drawn)	2.2%	22.5*	10.4µM*	52.5	10.4µM*
COc1ccc(-c2cc(C(=O)OC3CCOC3=O)c3ccccc3n2)cc1 (stereo not drawn)	8.3%	-1.9	20.2%	-21.0	x
O=C1CN2CCC1C/C2=C\c1ccnc2c(Cl)cccc12 (stereo not drawn)	-0.3%	7.0	17.1%	-9.8	-4.7%
COc1cccc2cc(C(=O)C3=C(O)C(=O)N(CCN4CCOCC4)C3c3cccc(Cl)c3)oc12 (stereo not drawn)	-15.7%	-5.6	-9.5%	-7.7	88.2%
O=C(NCCCn1ccnc1)Nc1cccc(Cl)c1	-5.6%	2.3	4.2%	-2.0	-8.9%
COc1cccc2cc(C(=O)Nc3ccc(F)cc3)c(=Nc3ccc(C(=O)O)cc3)oc12	-0.5%	51.0*	3.9%	76.1*	12.7%
COc1cc(CN2CCN(Cc3cccc(OC)c3OC)CC2)cc(OC)c1	-3.6%	-3.4	0.8%[0.00184 µM]	8.1	41.9%
CCC1CCCCN1CCCNC(=O)Cn1ncn2nc(-c3ccc(OC)cc3)cc2c1=O (stereo not drawn)	-0.4%	29.3*	-12.9%	54.8*	u
Cc1cc(/C=C(\C#N)C(=O)NCc2ccco2)c(C)n1-c1cccnc1	-1.6%	38.2*	-2.2%	72.5*	0.0%
O=C(CN(C(=O)c1csnn1)c1ccc(Cl)cc1)NCCc1ccccc1	-6.7%	-2.9	13.1µM*	20.1	u
Cc1ccc(C)c(NC(=S)c2nc3ccccc3s2)c1	-2.6%	25.8*	34.9%	41.7*	7.9%
Cc1ccc(NC(=O)CSc2nc3ccccc3nc2N2CCCC2)cc1	-7.9%	20.9*	u	32.5*	-10.8%
Cc1nc2cc3sc(C)nc3cc2s1	5.3%	33.3*	62.0%	72.9*	u
CCCC(=O)N(CCN1CCOCC1)c1nc2c(F)cc(F)cc2s1	-8.3%	8.2	57.1%	26.5	42.0%
CCOc1cc(NC(=O)C(C)C)c(OCC)cc1NC(=O)Nc1ccccc1	-2.7%	-1.0	-19.0%	x	11.7µM*
SMILES	LmPK inh	Cycloheximide cs	Pf growth 48h	Shiga toxin inh	Pf growth 96h
COc1ccc(S(=O)(=O)N2CCOCC2)cc1NC(=O)c1ccc(OC(F)F)cc1	x	x	u	x	-6.8%
CN1CCN(c2nc(-c3cccnc3)nc3scc(-c4ccccc4)c23)CC1	-8.7%	-0.3	u	64.2	u
COc1ccccc1Nc1nc(-c2c(C)[nH]c3ccccc23)cs1	-1.9%	7.6	5.22µM*	1.8	2.33µM*
COc1cccc(NC(=O)C/C(C)=N/NC(=O)c2ccccc2Cl)c1	-0.5%	25.1*	3.3%	55.2*	10.5%
N#C/C(=C\c1ccc[nH]1)C(=O)Nc1ccccc1[N+](=O)[O-]	-16.5%	22.5*	82.9%	66.6*	-11.5%
CN(C)c1ccc(/C=C/c2nc3ccccc3c(=O)n2CCO)cc1	2.4%	9.6	u	17.3	u
CCOC(=O)C1=C(CN2CCN(C(=O)c3ccco3)CC2)NC(=O)NC1c1ccccc1 (stereo not drawn)	4.1%	-1.6	u	-10.4	-6.8%
CCN(CC(=O)NCc1cccs1)C(=O)c1ccc(S(=O)(=O)Nc2ccccc2Cl)cc1	x	x	u	x	-19.4%
CC1CC(C)CN(c2ccc([N+](=O)[O-])nc2)C1 (stereo not drawn)	13.2%	17.1*	u	27.6	u
CCn1c(COc2ccc(=O)n(-c3ccccc3)n2)n[nH]c1=S	-1.6%	-5.6	u	-5.3	u
O=C(Nc1ccc(F)c(F)c1)c1ccco1	2.9%	45.1*	u	88.7*	i
COc1ccccc1CCC(=O)Nc1cc(S(=O)(=O)N2CCCCC2)ccc1N1CCN(C)CC1	x	x	11.7µM*	x	u
Cc1ccc(SCC(=O)Nc2cccc(C(=O)NC(C)(C)C)c2)cc1	5.5%	2.2	-2.5%	13.6	31.1%
COC(=O)c1cccc(NC(=O)CSc2nnc(C)n2Cc2ccccc2)c1	0.6%	-1.6	-0.4%	3.8	0.1%
CC(Oc1ccc(Cl)cc1)C(=O)N/N=C/c1ccsc1 (stereo not drawn)	8.1%	-3.5	18.5%	7.4	-0.7%
CN(C)/C=C/C(=O)c1ccc(C(F)(F)F)cc1F	10.0%	12.3	52.5%	40.0	33.4%
CC(Sc1nnnn1C)C(=O)Nc1ccccc1-c1ccccc1 (stereo not drawn)	2.5%	-1.3	10.0%	-5.1	-70.0%
Cc1ccc(NCc2nc3ccccc3n2C)cc1C	-4.0%	46.0*	176.0%	x	-21.1%
CCOC(=O)/C=C/[C@H]1CCc2cccc(Cl)c2O1	x	x	u	x	6.2%
COc1ccc(C(=O)c2c(-c3cccc(C)c3)oc3ccc(N4CCOCC4)cc23)cn1	-1.0%	1.3	u	11.7	u
CC(c1ccccc1)N(CCC(c1ccccc1)C1CCOC(C)(C)C1)C(=O)c1ccco1 (stereo not drawn)	6.2%	-6.5	11.7µM*	-13.6	-4.9%
CS(=O)(=O)N1N=C(c2ccccc2)CC1c1ccc2nccnc2c1 (stereo not drawn)	-0.5%	18.3	32.0%	63.3*	-3.3%
Cc1cccc(-n2ncc3c2CCCC3NC(=O)CCN2CCCO2)c1C (stereo not drawn)	-4.4%	6.7	0.5%	-14.8	u
CCCCn1c(N)c(N(CC(C)C)C(=O)C2CCN(S(=O)(=O)c3ccc(C)c(C)c3)CC2)c(=O)[nH]c1=O	3.4%	-1.5	2.62µM*	-12.3	2.33µM*
Cc1ccc(CC(=O)NC2CCSC2=O)cc1 (stereo not drawn)	11.2%	3.3	64.4%	5.7	11.1%
CCN(CC)c1ccc(/C=N/NC(=O)CCC(=O)NCc2ccccc2)c(O)c1	5.3%	13.3	13.1µM*	25.9	u

Source: PubChem
